HT1080 IDH1KD tx – HT-1080 IDH1 knockdown cell toxicity (counter line). AID 686971. 2% of 360,000 active. HT-1080 IDH1 knockdown viability, ATP luminescence, 48 h. Potency, µM (titrated, usually from 46.1 µM), inactives show top-dose activity, negative = toxicity, hits mostly cytotoxic;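 also: 0% = DMSO wells and -100% = cell-free medium wells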
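In this qHTS, HT-1080 cells depleted of IDH1 are exposed for 48 h at 37 °C to compound titrations. Toxicity is scored from CellTiter-Glo luminescence, with DMSO as full viability and medium alone as none.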
TGFb SMAD3 inh – blocks TGF-b signaling; HepG2 CAGA-GFP TGF-b/SMAD3 reporter, GFP fluorescence, 18 h; TGF-beta stimulated, 500 pg/mL final; Potency, µM (highest dose often 46.1 µM), for inactives: top-dose activity, negative = inhibition, most hits filed as inhibitors; 1.2% of 410,000 active; AID 588855; also: % is scaled to controls: 0 for no effect and ±100 for the full control effect; nearly all actives have a fitted effect of over 65% in size
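HEPG2 CAGA-GFP, 1000 cells/well; 2 h settle, 37 C; cpd via pin tool; TGF-b 500 pg/mL final; 18 h, 37 C; GFP imaging ex488/em500-530; %Activity normalised to -TGF-b and +DMSO controls; CRC fit, curve class.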
S2 tox – reduces viability in counter-screen for ATXN expression inhibitors | S2 cells (HEK-293 line with an ATXN2-luciferase reporter) viability, CellTiter-Fluor protease fluorescence, 24 h | Potency, µM (titrated, usually from 56.7 µM), hits mostly cytotoxic | 0.49% of 400,000 active | AID 651635; also: nearly all actives have a fitted effect of over 40% in size
HT1080-NT tox – kills 2HG-producing HT-1080-NT fibrosarcoma cells; HT-1080-NT fibrosarcoma viability, CellTiter-Glo ATP luminescence, 48 h; Potency, µM (top dose mostly 46.1 µM), for inactives: at the highest dose activity, negative = less viability, usual class: cytotoxic; 1.6% of 360,000 active;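 also: NT is the 2HG producing partner of a matched IDH1 knockdown line; 0% = DMSO-treated cells and -100% = media-only wells without cells; nearly all actives have a fitted effect of over 55% in size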
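Compounds were tested in concentration-response format on HT-1080-NT cells for 48 hours at 37 degrees C. Cell viability came from CellTiter-Glo luminescence; curves were classified by r2, response magnitude and activity.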
HepG2 tox-1 – kills HepG2 cells in TGF-b inhibitor counter-screen. HepG2 CAGA-GFP viability, ATP luminescence, 18 h. Potency, µM (highest dose often 46.1 µM), for inactives: at the highest dose activity change, negative = cytotoxicity, hits mostly cytotoxic. 0.76% of 410,000 active. AID 588856
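CellTiter-Glo luminescence gave cytotoxicity after 18 hours at 37 degrees C. The cells were HepG2 CAGA-GFP in 1% FBS DMEM, stimulated with 500 pg/mL TGF-beta after compound addition. %Activity was normalised to no-cell wells (complete cell-killing) and DMSO (no toxicity), and curves were fitted and classified.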
ATXN2 expr inh – inhibitors of ATXN2 expression. HEK-293 ATXN2-luciferase reporter, luminescence, 24 h. AID 1745845. 0.72% of 360,000 active. Potency, µM (series often up to 57 µM), without a hit: at the top dose activity change, negative = inhibition, usual class: inhibitors; also: % is scaled to controls: 0 for no effect and ±100 for the full control effect; nearly all actives have a fitted effect of over 55% in size
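qHTS (up to 57 uM final) was run with 24 h compound exposure of reporter cells at 37 °C. Each well was multiplexed: SteadyGlo luminescence measured ATXN2-luciferase expression after a fluorogenic Gly-Phe-AFC viability readout (25 uM final).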
TGFb CAGA inh – confirmation of TGF-b signaling inhibitors in HepG2 reporter cells; shares compounds with TGFb SMAD3 inh; HepG2 CAGA-GFP TGF-b reporter, GFP fluorescence, 18 h; cells stimulated with TGF-beta, 500 pg/mL; Potency, µM (top dose mostly 46.1 µM), for the others: top-dose activity, negative = inhibition, hits mostly inhibitors; 63% of 1,600 active; AID 720534; also: % is scaled to controls: 0 for no effect and ±100 for the full control effect; nearly all actives have a fitted effect of over 65% in size
HepG2 tox-2 – HepG2 cytotoxicity, TGF-b inhibitor counterscreen; shares compounds with TGFb SMAD3 inh; 27% of 1,600 active; HepG2 CAGA-GFP viability, ATP luminescence, 18 h; cells stimulated with TGF-beta, 500 pg/mL; Potency, µM (top dose mostly 46.1 µM), for inactives: at the top dose activity, negative = cytotoxicity, hits mostly inhibitors; also: % is scaled to controls: 0 for no effect and ±100 for the full control effect; nearly all actives have a fitted effect of over 70% in size
CCL64 TGFb inh – orthogonal confirmation of TGF-b inhibitors in CCL64 cells; shares compounds with TGFb SMAD3 inh; CCL64 CAGA-GFP reporter, TGF-b stimulated, GFP fluorescence, 18 h; Potency, µM (series often up to 46.1 µM), for the others: at the top dose activity, negative = inhibition, hits mostly inhibitors; 41% of 1,600 active; AID 720536; also: nearly all actives have a fitted effect of over 65% in size
TGFb COP inh – blocks TGF-b signaling in HepG2 COP reporter; Potency, µM (doses to about 46.1 µM), without a hit: at the top dose activity, negative = inhibition, hits mostly inhibitors; AID 720537; 3% of 1,600 active; shares compounds with TGFb SMAD3 inh; HepG2 COP-GFP TGF-b reporter, GFP fluorescence, 18 h; cells stimulated by added recombinant TGF-beta; also: nearly all actives have a fitted effect of over 70% in size
Starred values were filed as active, the others as inactive; i = inactive; ? = inconclusive; · = not tested or not shown; [ ] = dose if it differs, or a comment. An excerpt weighted towards active compounds, which were near 3.8% of everything screened. Calls follow the shape of the dose curve; as a rule, active = well fitted curve in the direction sought with a large enough effect; inconclusive = small, poorly fitted or top-dose-only effect, or another doubt; inactive = no such curve, though single readings can be large; an effect the other way counts as inactive or inconclusive. Potency is read from the fitted curve at half-maximal effect.

SMILES	HT1080 IDH1KD tx	TGFb SMAD3 inh	S2 tox	HT1080-NT tox	HepG2 tox-1	ATXN2 expr inh	TGFb CAGA inh	HepG2 tox-2	CCL64 TGFb inh	TGFb COP inh
Cc1c(C(=O)N2CCCCC2c2cccnc2)sc2ncnc(NCc3cccs3)c12 (stereo not given)	·	·	i	·	·	·	·	·	·	·
O=C(NCc1nnc(SCc2ccc(F)cc2)n1-c1ccc(F)cc1)C12CC3CC(CC(C3)C1)C2	?	15.8µM*	i	?	-0.1%	-5.6%	?	?	?	47.0%
CCCSc1nsc(NC(=O)Nc2ccc(F)cc2F)n1	3.6%	8.91µM*	·	?	-82.9%	·	6.51µM*	5.8µM*	7.31µM*	81.9%
Cc1ccc(C(=O)Nc2nc(C)c(C(=O)Nc3ccc4c(c3)CCC4)s2)cc1	4.11µM*	11.2µM*	?	2.31µM*	-3.3%	24.4%	14.6µM*	?	8.2µM*	22.3%
O=C(Oc1ccc(Cl)c2cccnc12)c1cccnc1	?	10µM*	·	?	-63.2%	-0.2%	-12.7%	-0.2%	?	2.5%
COc1ccc(C(NC(=O)C2CCN(CCOc3ccc(Cl)cc3Cl)CC2)c2cccs2)cc1 (stereo not given)	?	4.47µM*	?	-22.6%	5.01µM*	-23.7%	?	?	?	?
COc1ccc(OC)c(NC(=O)CN(c2ccc(C)cc2)S(=O)(=O)c2c(C)noc2C)c1	-10.9%	4.3%	i	-20.8%	-25.8%	-14.2%	·	·	·	·
Nc1cc2[nH]c(=O)c3ccccc3c2cc1[N+](=O)[O-]	-26.8%	11.2µM*	?	-1.5%	-9.7%	-0.5%	?	?	?	70.8%
Cc1onc(-c2ccccc2)c1C(=O)Nc1ncc([N+](=O)[O-])s1	?	8.91µM*	?	?	-35.1%	?	14.6µM*	?	23.1µM*	50.0%
CC(C)NC(=O)N(C)C[C@H]1Oc2ccc(NS(=O)(=O)c3ccc(Cl)cc3)cc2CC(=O)N([C@@H](C)CO)C[C@@H]1C	4.5%	?	i	10.8%	-21.7%	-2.4%	-9.0%	3.3%	1.7%	2.8%
COc1cc(-c2c(-c3ccc4c(c3)OCO4)noc2-c2ccsc2)cc(OC)c1OC	·	0.5%	·	·	14.3%	·	·	·	·	·
Cc1ccc(Nc2c3c(nc4nncn24)CCC3)c(C)c1	·	?	·	·	-4.4%	·	·	·	·	·
O=C(CNC(=O)c1ccccc1)NCC(=O)OCC(=O)c1ccc2ccccc2c1	·	-1.9%	·	·	-13.8%	·	·	·	·	·
CC(C)(C)c1ccc(OCCNC(=S)Nc2ccccc2)cc1	16.4µM*	14.1µM*	i	?	2.8%	-33.6%	?	?	?	46.4%
CCCCCCCC/C=C/C(=O)O	·	·	i	·	·	11.0%	·	·	·	·
COc1ccc(OC)c(C2SCCN2S(=O)(=O)c2cccc(C(F)(F)F)c2)c1 (stereo not given)	-7.0%	?	i	-6.1%	-19.6%	-5.1%	?	-21.4%	-15.4%	-4.5%
COCCNC(=O)c1oc2ccc3c(c2c1C)C(O)CC(C)(C)O3 (stereo not given)	20.0%	6.8%	i	13.8%	7.3%	20.5%	·	·	·	·
CC(C)C(=O)NC(c1cccc([N+](=O)[O-])c1)c1ccc2cccnc2c1O (stereo not given)	?	3.55µM*	?	-25.6%	6.0%	2.67µM*	?	?	7.31µM*	18.9%
O=[N+]([O-])c1cccc(N=Nc2ccc(O)cc2O)c1	5.8µM*	2.51µM*	?	?	-27.3%	?	11.6µM*	8.2µM*	5.8µM*	65.5%
Cc1ccc(C)c(OCCC(=O)Nc2cccc(S(=O)(=O)N3CCCCC3)c2)c1	9.0%	12.6µM*	i	0.3%	-5.1%	-8.0%	23.1µM*	-23.5%	?	5.8%
Cc1ccc(Sc2ncccc2[N+](=O)[O-])cc1	5.8%	0.0%	i	3.5%	-2.2%	14.5%	·	·	·	·
COc1ccc(OC)c(S(=O)(=O)Nc2cc(Cl)cc(Cl)c2)c1	-20.6%	7.94µM*	i	-1.1%	0.3%	-1.8%	20.6µM*	-7.7%	-27.1%	-14.7%
O=C(N/N=C/c1cn(Cc2ccccc2)c2ccccc12)c1ccncc1	-18.0%	?	·	-8.7%	0.0%	-22.5%	1.16µM*	2.31µM*	3.6%	-21.6%
O=c1oc2cc(OCc3c(F)cccc3Cl)ccc2cc1-c1ccccn1	8.7%	22.5%	i	16.3%	2.5%	23.0%	·	·	·	·
O=C1NCCN1CCNc1nc(NCc2ccccc2)nc2ccsc12	12.4%	7.94µM*	?	27.0%	-47.4%	-2.7%	14.6µM*	?	?	49.8%
NS(=O)(=O)c1ccc(NC(=S)NC(=O)C2CCCC2)cc1	7.8%	0.7%	i	1.4%	4.9%	9.8%	·	·	·	·
COc1cc(NC(=O)COCc2cc(-c3ccc(F)cc3)on2)cc(OC)c1OC	·	?	?	·	-8.8%	0.0%	·	·	·	·

Screens deposited in PubChem BioAssay by National Center for Advancing Translational Sciences (NCATS).
